Among all 310,000 compounds or so, about 11,000 (3.5%) were called active. Not shown: some 8% with an inconclusive outcome. The sample as a whole holds a higher share of actives than the screen did. Values without a mark were called inactive. The call rests on the fitted dose curve; in most records, active means well fitted inhibition curve with a large enough effect; inconclusive means small, poorly fitted or top-dose-only effect, or effect the other way; inactive means flat fitted curve, though single readings scatter.
Experiment: VP16 counterscreen qHTS for inhibitors of ROR gamma transcriptional activity;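 further: Gal4-VP16 expression switched on by copper sulfate through the metallothionein promoter; nearly all actives have a fitted effect of over 50% in size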
Settings: Drosophila S2 Gal4-VP16 UAS-luciferase, luminescence, 20 h; series mostly up to 53.6 µM; activity, negative = inhibition: at the top concentration
On the % scale 0 is the no-effect control and ±100 the full control effect; potency means the concentration at half of the fitted maximal effect.

Row | Compound | activity, negative = inhibition | Potency
1 | CCc1nnc(NC(=O)c2ccc(S(=O)(=O)NC3CCCCC3)cc2)s1 | 0.424% [at 0.365 µM] | –
2 | COc1ccc(OCC(=O)NNC(=O)c2ccc(-c3ccccc3)cc2)cc1 | -1.67% | –
3 | O=C(C1CC(=O)N(C2CCCCC2)C1)N1CCN(c2ccccc2)CC1 (stereo not drawn) | 5.4% | –
4 | CC1CN(S(=O)(=O)c2ccc(C(=O)Nc3sccc3C(N)=O)cc2)CC(C)O1 (stereo not drawn) | 2.1% | –
5 | CCOc1ccc(N(CC)S(=O)(=O)c2cccc3nsnc23)cc1 | 3.67% | –
6 | Cc1[nH]nc(-c2ccc(OCc3cnn(-c4ccccc4)c3)cc2O)c1Oc1ccc(Cl)cc1 | – | 3.98 µM (active)
7 | CCC(=O)N1CCN(c2ccccc2NC(=O)COc2cccc(C)c2C)CC1 | 4.11% | –
8 | CC1CCC(NC(=O)CN(C)S(=O)(=O)c2ccc3c(c2)c(=O)n(C)c(=O)n3C)CC1 (stereo not drawn) | -7.19% | –
9 | COc1cc(SC)ccc1C(=O)Nc1nc(C)cs1 | – | 3.98 µM (active)
10 | COc1cc(/C=C/CO)cc(OC)c1O[C@@H]1O[C@H](CO)[C@@H](O)[C@H](O)[C@H]1O | -3.49% | –
11 | CCOC(=O)N1CCN(C(=O)C2CCN(c3ncnc4c3sc3cccc(F)c34)CC2)CC1 | -1.75% | –
12 | CC(C)(C)c1ccc(SCCc2ccncc2)cc1 | – | 17.8 µM (active)
13 | NS(=O)(=O)c1ccccc1NC(=O)c1c(O)c2ccccc2[nH]c1=O | -8.36% | –
14 | CCOC(=O)c1cccnc1NC(=O)c1ccncc1 | -16% | –
15 | C=CCn1c(C)cc(C2=NNC(=NCC)SC2)c1C | – | 1 µM (active)
16 | CC(C)c1nc(SCC(=O)Nc2cccc(C(=O)O)c2)c2c3c(sc2n1)CCCC3 | 13% | –
17 | CCCc1cc(-c2n[nH]c(=S)n2CC)c2ccccc2n1 | -5.97% | –
18 | O=C(c1cc(-c2ccc(Cl)cc2)on1)N1CCN(c2ccccc2)CC1 | -9.14% | –
19 | COC(=O)c1cccnc1NC(=S)NC(C)C | – | 4.47 µM (active)
20 | Clc1cccc(Cl)c1OCCOCCNCc1ccccc1 | -8.4% | –
21 | COc1ccccc1NC(=S)N1CCN(C(c2ccccc2)c2ccccc2)CC1 | – | 20 µM (active)
22 | CS(=O)(=O)N1CCN(CC(=O)NC2CCCC2)CC1 | -4.75% | –

Row | Compound | activity, negative = inhibition | Potency
23 | COc1ccc(/C=N/NC(=O)c2ccccc2)cc1OS(=O)(=O)c1ccccc1 | -25.7% | –
24 | O=C(Nc1ccc(S(=O)(=O)N2CCCCCC2)cc1)c1c(F)cccc1F | -14.4% | –
25 | CC1(C)NC(=O)N(CC(=O)Nc2cc(C(F)(F)F)cc(C(F)(F)F)c2)C1=O | -11.9% | –
26 | Cc1ccc(NC(=S)NCCc2ccc(Cl)cc2)c(C)c1 | – | 3.16 µM (active)
27 | COc1ccc(C(=O)Nc2ccc(N3CCC(C)CC3)cc2)cc1Br | -5.47% | –
28 | Cc1nc2sccn2c(=O)c1S(=O)(=O)NCCc1ccccc1 | 0.199% | –
29 | Cc1ccc(SCc2c(C(=O)N/N=C/c3cccnc3)nnn2-c2nonc2N)cc1 | -7.8% | –
30 | Cc1cc(C(=O)NNC(=S)Nc2ccccc2C)cs1 | -21.2% | –
31 | COc1ccc(C(=O)Nc2ccc(C3(C#N)CCCC3)cc2)cc1OC | 6.7% | –
32 | Cc1cccc(NC(=O)NC(=S)NC(=O)c2ccccc2)c1 | – | 5.01 µM (active)
33 | O=C(Nc1ccc(N2CCCC2=O)cc1)c1cncc(Br)c1 | 15.5% | –
34 | S=C(Nc1ccc(Br)cc1)NC1CCN(Cc2ccccc2)CC1 | – | 15.8 µM (active)
35 | Cc1c(C(=O)N/N=C/c2ccccc2)[nH]c2c([N+](=O)[O-])cccc12 | 2.4% | –
36 | Cc1ccc(O)c(CNc2nc3ccccc3[nH]2)c1 | 2.12% | –
37 | CCC(=O)Nc1nc(C)c(C(=O)Nc2cccc(Cl)c2)s1 | -4.36% | –
38 | Cc1sc2ncn(CC(=O)NCCCC(=O)N3CCN(c4ccccc4F)CC3)c(=O)c2c1C | -6.88% | –
39 | CCCCn1c(=S)[nH]c2ncccc2c1=O | – | 3.55 µM (active)
40 | COc1ccc(C(=O)NNC(=S)NC(=O)c2ccccc2[N+](=O)[O-])cc1 | -2.15% | –
41 | c1ccc(-c2nc(NCc3ccco3)c3ccccc3n2)cc1 | -86.1% | –
42 | COc1ccc(C(=O)Nc2ccccc2C(=O)N2CCN(c3ccccc3)CC2)cc1 | -9.17% | –
43 | CCCCC[C@H]1CN(C2CCCCC2)C(=O)[C@@H]1CC(=O)NCc1ccc(OC)cc1 | 4.56% | –
44 | CCOC(=O)CC1COCCN1C(=O)c1cc(COc2ccc(F)c(F)c2)on1 (stereo not drawn) | 18.2% | –

Row | Compound | activity, negative = inhibition | Potency
45 | Cc1ccc(C(=O)CCC(=O)N(C)CC(=O)Nc2c(Cl)cccc2Cl)cc1 | -9.47% | –
46 | CC(=O)Nc1cccc(C(=O)Nc2nc(C)cs2)c1 | -5.52% | –
47 | O=C(O)COc1ccc(-c2nccc(-c3cccs3)n2)cc1 | – | 15.8 µM (active)
48 | O=C(C1CCCN(S(=O)(=O)c2ccccc2)C1)N1CCN(c2ccc(F)cc2)CC1 (stereo not drawn) | -1.43% | –
49 | COc1cccc(/C=N/Nc2ncc(C(F)(F)F)cc2Cl)c1O | – | 3.16 µM (active)
50 | O=C(COC(=O)c1n[nH]c2ccccc12)NCc1ccccc1 | 7.8% | –
51 | Oc1c(C(c2ccccn2)N2CCOCC2)ccc2cccnc12 (stereo not drawn) | – | 2.82 µM (active)
52 | CCC1=Nc2cc(C(=O)NCCN3CCCC3)ccc2Sc2ccc(C)cc21 | -4.97% | –
53 | O=C(Nc1ccc(C(=O)O)cc1)/C(=C/c1ccc([N+](=O)[O-])cc1)NC(=O)c1ccccc1 | 2.72% | –
54 | CC(C)CCNc1nc(N2CCCC2)c2c(c1C#N)CCN(C)C2 | – | 11.2 µM (active)
55 | CN(C)S(=O)(=O)c1cccc(NC(=O)COC(=O)c2cc(=O)[nH]c(=O)[nH]2)c1 | -2.27% | –
56 | O=C(O)c1ccccc1-c1ccccc1C(=O)Nc1nccs1 | -6.71% | –
57 | COc1ccccc1/C=C/C(=O)NC1CC2CCC1C2 (stereo not drawn) | 22.3% | –
58 | CSc1ncc(C(=O)NCCCc2ccccc2)c(C)n1 | 21.5% | –
59 | COc1ccc(C(=O)NC(C)c2nccs2)cc1OC1CCN(C(C)C)CC1 (stereo not drawn) | -4.74% | –
60 | Cc1ccn2c(c1)nc(=O)c1cc(S(=O)(=O)N3CCC(C)CC3)ccc12 | -1.64% | –
61 | O=C(CCC(=O)Nc1ccccc1)N/N=C/c1ccccc1F | 19% | –
62 | COc1ccc(CCNC(=O)C2CCCN(S(=O)(=O)c3ccc(OC)cc3)C2)cc1 (stereo not drawn) | -4.87% | –
63 | Cc1onc(C(=O)NN)c1C(=O)N1CCN(C(c2ccccc2)c2ccccc2)CC1 | -9.37% | –
64 | C/C(=N\NC(=O)Cc1ccc(F)cc1)c1ccc(F)cc1 | -9.44% | –
65 | CC1=C/C(=N\OS(=O)(=O)c2ccccc2)C=CC1=O | – | 1.12 µM (active)
66 | OC(CNCCc1ccc(Cl)cc1Cl)COc1ccccc1 (stereo not drawn) | -1.98% | –

Row | Compound | activity, negative = inhibition | Potency
67 | CCOc1cc(C(=S)N2CCOCC2)ccc1OS(=O)(=O)c1ccc(Br)cc1 | 2.61% | –
68 | Cn1cccc1/C=N/NC(=O)CNc1cccc2ccccc12 | -5.21% | –
69 | CN(C)c1ccc(/C=C/C(=O)c2ccc(O)cc2)cc1[N+](=O)[O-] | – | 5.01 µM (active)
70 | Cc1nc2sc3c(c2c(=O)n1NC(=O)CCl)CCCC3 | 0.993% | –
71 | COc1ccc(-n2nc(C(=O)NCC(=O)N3CCN(c4ccccc4OC)CC3)c3ccccc3c2=O)c(OC)c1 | -1.24% | –
72 | COc1cc2c(cc1/C=C1/NC(=O)N(c3ccccc3)C1=O)OCO2 | -13.3% | –
73 | CCOCCCN1C(=O)C2C(C(=O)Nc3ccc(OCC)cc3)C3C=CC2(O3)C1C(=O)NC1CCCCC1 (stereo not drawn) | -1.17% | –
74 | COc1ccc(-n2c(-c3ccc(OC)c(OC)c3)n[nH]c2=S)cc1 | -11.1% | –
75 | COc1ccc(NC(=O)CS(=O)(=O)c2ccccc2)cc1 | 6.5% | –
76 | O=C(NCCc1c[nH]c2ccccc12)C1CCN(Cc2ccc(Br)cc2)CC1 | -0.728% | –
77 | Cc1onc(-c2c(Cl)cccc2Cl)c1C(=O)NNC(=O)c1c(-c2c(Cl)cccc2Cl)noc1C | 4.2% | –
78 | CN(CCO)c1ccc(/C=N/Nc2nncc3ccccc23)cc1 | – | 11.2 µM (active)
79 | N#Cc1ccc(C2N=C(c3ccccc3)NO2)cc1 (stereo not drawn) | 1.27% | –
80 | CSc1nc2ccccc2c(=O)n1Cc1ccc(F)cc1 | 7.17% [at 10 µM] | –
81 | O=C(Nc1nnc(C2COc3ccccc3O2)o1)c1ccc(F)cc1 (stereo not drawn) | – | 0.562 µM (active)
82 | CCOc1ccc(/C=N/NC(N)=S)cc1 | – | 10 µM (active)
83 | COc1ccc(CCNC(=O)C(=O)NCC2OCCN2S(=O)(=O)c2ccc(F)cc2)cc1OC (stereo not drawn) | 1.05% | –
84 | O=c1c2ccccc2nc2n1C(CSc1ccc(F)cc1)CN2 (stereo not drawn) | -0.667% | –
85 | O=C(COc1ccccc1)NCCc1nc2ccccc2[nH]1 | -0.523% | –
86 | Cc1cccc(NC(=S)N2CCC(O)CC2)c1C | -7.46% | –
87 | Cc1cc(N/N=C\c2ccc(Br)cc2)nc(-n2nc(C)cc2C)n1 | – | 1.41 µM (active)
88 | COc1cccc(N(C(=O)c2snc(C(N)=O)c2N)C(C(=O)NCC2CCCO2)c2c[nH]c3ccccc23)c1 (stereo not drawn) | -4.67% | –

Row | Compound | activity, negative = inhibition | Potency
89 | S=C(NCc1cccnc1)Nc1ccc(Cl)cc1Cl | -10% | –
90 | O=C(CSc1nc2ccccc2s1)Nc1ccc(C(=O)O)cc1 | -0.471% | –
91 | CC(C)(C)Nc1nc(-c2ccccn2)nc2ccccc12 | – | 3.98 µM (active)
92 | CCOc1ccccc1N1CCN(C(=S)Nc2ccc(S(N)(=O)=O)cc2)CC1 | -15.7% | –
93 | Cc1ccnc(NS(=O)(=O)c2ccc(NC(=O)c3oc4ccc(F)cc4c3C)cc2)n1 | -12.4% | –
94 | O=C(/C=C/c1ccco1)Nc1cccc(-c2nc3ccccc3[nH]2)c1 | 12.4% | –
95 | COc1ccc2cc(S(=O)(=O)Nc3ccccn3)ccc2c1 | -11% | –
96 | CCCOc1ccccc1C1CC(=O)Nc2cc3c(cc21)OCO3 (stereo not drawn) | – | 14.1 µM (active)
97 | CCNC(=O)CCc1nc(-c2ccc(C)cc2)no1 | 4.81% | –
98 | Cc1cccc(NC(=O)C2CCCN(C(=O)Nc3ccc(F)cc3)C2)c1C (stereo not drawn) | 2.71% | –
99 | O=c1[nH]c2cccnc2n1-c1ccc([N+](=O)[O-])cc1 | -8.8% | –
100 | COc1cccc(NC(=O)CC2C(=O)NCCN2C(=S)Nc2ccc(F)cc2)c1 (stereo not drawn) | 1.84% | –
101 | O=C1C(=O)N(CCN2CCOCC2)C(c2cccc(Cl)c2)/C1=C(/O)c1ccc2c(c1)OCO2 (stereo not drawn) | 6.2% | –
102 | Cc1cccc(CNS(=O)(=O)c2ccc(-c3cnc(C4CC4)o3)cc2)c1 | -17.6% | –
103 | COc1ccc(NC(=O)c2cn(-c3ccccc3)nc2SC)cc1 | -0.895% | –
104 | COc1ccc2oc(C(=O)NCc3ccco3)c(C)c2c1 | 27.1% | –
105 | COC(=O)c1cccc(N(C(=O)CNC(=O)c2cccs2)C(C(=O)NCC2CCCO2)c2ccc(OC)c(OC)c2)c1 (stereo not drawn) | -2.8% | –
106 | CCOC(=O)c1ccc(NC(=O)c2cccnc2)cc1 | 3.63% | –
107 | Cc1ccccc1-n1cc(CNC(=O)C2CCC(=O)N(C3CC3)C2)cn1 (stereo not drawn) | -2.71% | –
108 | Cc1ccc(OS(=O)Nc2cccc3nccnc23)cc1 (stereo not drawn) | – | 3.16 µM (active)

Source: PubChem BioAssay AID2546 (National Center for Advancing Translational Sciences (NCATS), 2010)
